The text below walks through data of PubChem BioAssay (NCATS).

SMILES strings stand for the structures. Where “and” joins values, the source holds several entries; their conditions need not be identical. Equal entries are not always repeated. Values without a mark were called inactive. Records with an inconclusive call do not appear. Calls of active or inactive are those of the source. Unless noted, the call rests on the fitted dose curve; in most records, active means well fitted curve in the direction sought with a large enough effect; inconclusive means small, poorly fitted or top-dose-only effect, or another doubt; inactive means no such curve, though single readings can be large; an effect the other way counts as inactive or inconclusive.

Experiment [1] in a line: AP1 Signaling Pathway (AID 357; active means well fitted curve in either direction with a large enough effect, not every such curve was filed as active; further: on the % scale 0 is the no-effect control and ±100 the full control effect). The note with it: ME-180 AP-1-bla reporter, EGF-induced, beta-lactamase ratio, 5 h; at 7.69 µM (top of the series) unless noted. A digest of the protocol: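 Modulation of EGF-driven AP-1 transcription was assessed with a beta-lactamase reporter in ME-180 cells. Compound and EC50 EGF were co-incubated 5 hours at 37 °C before 2.5-hour CCF4 loading at room temperature and dual-emission reading.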

Experiment [2] deals with Cytochrome P450 1A2 (Homo sapiens) (UniProt P05177). The experiment is described as follows: p450-cyp1a2 (AID 410; calls by dose curve; further: potency means the concentration at half of the fitted maximal effect;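 on activity change, negative = inhibition: -100% = full effect of reference inhibitor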). The procedure, abridged:
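Luminescent readout of luciferin formed from Luciferin-ME by human CYP1A2; data normalized against complete inhibition by 57 uM furafylline. Enzyme 20nM, substrate 100uM at Km, 100mM KPO4 buffer, 60 min reaction at room temperature.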

The nature of experiment [3]: Stat Signaling Pathway (AID 446; active means well fitted curve in either direction with a large enough effect, not every such curve was filed as active;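 further: ME-180 cervical cancer cells given 40 pM IL-6 alongside compound; SIE-controlled beta-lactamase reporter measured as 460/530 nm FRET emission ratio; on the % scale 0 is the no-effect control and ±100 the full control effect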). The note with it: ME-180 SIE beta-lactamase reporter, IL-6 stimulated, 5 h; at 7.69 µM (top of the series) unless noted. The procedure, abridged: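 ME-180 SIE-bla cells; overnight plating; cpd + IL-6 40 pM, 5 h, 37 C; LiveBLAzer 2.5 h RT; 460/530 nm emission ratio. Normalized to 300 pM IL-6 and 125 nM JAK inhibitor controls.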
For experiment [4], the target named is Glucocorticoid receptor (Homo sapiens) (UniProt P04150). The experiment is described as follows: GR-GFP Redistribution (AID 450;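 active means compounds whose dose series gives a full or clear partial fitted curve of increased nuclear translocation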; further: potency means the concentration at half of the fitted maximal effect). The note with it: U2OS GR-GFP nuclear translocation, laser cytometry, 2 h.
In experiment [5] the target is Mitogen-activated protein kinase 10 (Mus musculus) (UniProt Q61831). In words: JNK3 AlphaScreen Assay (AID 530; active means well fitted curve in either direction with a large enough effect, not every such curve was filed as active;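 further: kinase came from lysate of stimulated human HepG2 cells; signal reports phosphorylation of biotinylated GST-cJun 1-79 at Ser73 with 10 µM ATP; on the % scale 0 is the no-effect control and ±100 the full control effect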). A digest of the protocol:
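Compound titrations were preincubated 15 minutes at room temperature with substrate, antibody and pre-activated JNK3-containing HepG2 lysate. Reactions were started with 10 uM ATP and stopped with EDTA-containing bead buffer for AlphaScreen detection.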
In general terms: Alpha assays give light when donor and acceptor beads are brought close together.

Experiment [6] deals with 3',5'-cyclic-AMP phosphodiesterase 4B (Homo sapiens) (UniProt Q07343). In words: qHTS Assay for Inhibitors of PDE-IV (AID 607; active means well fitted activation curve with a large enough effect in the main read-out, with a control signal flat, not every such curve was filed as active; further: % of control where 0% means no effect). The procedure, abridged:
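ACTOne HEK293 cells carry a modified cAMP-gated CNG channel and express endogenous PDE4; plated 1000 cells/well, compounds up to 22.9 uM final. Membrane-potential dye fluorescence (ex 535/em 590) was read; parental cells received 10 uM forskolin + 100 uM RO 20-1724.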
A general note: Quantitative high-throughput screening tests each substance at several concentrations.

Experiment [7] is described as follows: qHTS Assay for Identification of Small Molecule Agonists for Thrombopoietin (TPO) Signaling Pathway (AID 917). Further: on the % scale 0 is the no-effect control and ±100 the full control effect. The procedure, abridged: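 Luminescence from a Glycoprotein IIb promoter–driven luciferase reporter served as read-out in murine Ba/F3 cells carrying the human TPO receptor. Cells, deprived of IL-3 overnight, received compounds with 26 pM TPO and were incubated 24 hrs at 37 C.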

The target in experiment [8] is Muscarinic acetylcholine receptor M1 (Rattus norvegicus) (UniProt P08482). In words: qHTS Assay for Antagonists of Acetylcholine Muscarinic M1 Receptor: Measurement of IP-One Response (AID 944). Further: nearly all actives have a fitted effect of over 75% in size. Further: potency means the concentration at half of the fitted maximal effect. The procedure, abridged: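 M1-CHO (rat), 2000 cells/well, overnight recovery; cpd 10 min; carbachol EC80 (200 nM), 30 min, HEPES buffer + 50 mM LiCl pH 7.4; IP-One HTRF, Ex 337, Em 620/665 nm.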

Experiment [9] concerns the target Pyruvate kinase (Leishmania mexicana) (UniProt Q27686). In words: qHTS Validation Assay for Inhibitors of Leishmania Mexicana Pyruvate Kinase (AID 945).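 Further: 0% = DMSO only neutral control wells.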 A digest of the protocol:
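The enzyme is a highly purified E451W mutant of LmPYK used at 0.2 nM. It converts 0.5 mM PEP and 0.1 mM ADP over 1 h at room temperature; product ATP is quantified by luciferase luminescence relative to DMSO controls.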

Experiment [10] deals with Pyruvate kinase PKM (Homo sapiens) (UniProt P14618). The experiment is described as follows: qHTS Assay for Activators of Human Muscle Pyruvate Kinase (AID 954; active means well fitted curve in the direction sought with a large enough effect, not every such curve was filed as active;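 further: 0% = uninhibited enzyme and -100% = no enzyme or full thiadiazolimine inhibition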). A digest of the protocol: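 Luminescence from a luciferase ATP-detection/stop reagent reported PKM2 activity. Reactions contained 0.1 nM purified human enzyme, 0.5 mM PEP, 0.1 mM ADP and 7 mM MgCl2 at pH 7.2, run 1 h at RT.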

The target of experiment [11] is Alpha-galactosidase A (Homo sapiens) (UniProt P06280). The experiment is described as follows: Counterscreen for Glucocerebrosidase Inhibitors: qHTS Assay for Human alpha-Galactosidase at pH 4.5 (AID 992). Further: 0% is about no effect. The procedure, abridged: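 Enzyme at 2 nM final was combined with compound (0.7 nM to 77 uM) and 80 uM 4-methylumbelliferyl alpha-D-galactopyranoside in 50 mM citric acid, 0.005% Tween-20, pH 4.5. After 20 min at room temperature, fluorescence was read (Ex 365/Em 440 nm); AC50 came from Hill fits.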
(In general: A counterscreen serves to expose hits that act by an unwanted route or on another target.)

Experiment [12] addresses alpha-glucosidase (Oryza sativa, rice) (UniProt Q653V4). In words: Counterscreen for Glucocerebrosidase Inhibitors: qHTS Assay for Rice alpha-Glucosidase at pH 5.0 (AID 997).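 Further: 0% = full activity with enzyme and -100% = basal without enzyme.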 A digest of the protocol:
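Rice alpha-glucosidase (4 nM final) with 400 uM 4-methylumbelliferyl-alpha-D-glucopyranoside in citrate buffer pH 5.0, 20 min at room temperature, stopped at pH 10; fluorescence 365/440 nm, compounds 0.7 nM–77 uM, AC50 from Hill fits.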

For experiment [13], the target named is Glucocorticoid receptor (Homo sapiens) (UniProt P04150). In words: GR-EFC Redistribution (AID 451; calls by dose curve; further: potency means the concentration at half of the fitted maximal effect). The note with it: CHO-K1 GR-EFC translocation, beta-gal luminescence, 2 h. A digest of the protocol: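 Translocation of GR-ED fusion to nuclear EA restores b-gal, read by luminescence after 1 h room-temperature detection. Engineered CHO-K1 biosensor cells, 1,000/well, exposed 2 h at 37 C to titrations up to 46 uM final.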

Experiment [14] addresses Cytochrome P450 3A4 (Homo sapiens) (UniProt P08684). The experiment is described as follows: qHTS Assay for Activators of Cytochrome P450 3A4 (AID 885). Further: nearly all actives have a fitted effect of over 65% in size. Further: potency means the concentration at half of the fitted maximal effect. A digest of the protocol:
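20nM CYP3A4 + 25uM Luciferin-PPXE (=KM), 200mM KPO4; cpd 10 min RT; NADPH regen, 60 min RT; stop w/ detection buffer, 20 min; luminescence. Normalized to 57 uM ketoconazole.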

Experiment [15] has as its target Cytochrome P450 2C19 (Homo sapiens) (UniProt P33261). The experiment is described as follows: qHTS Assay for Inhibitors and Substrates of Cytochrome P450 2C19 (AID 899). Further: potency means the concentration at half of the fitted maximal effect; nearly all actives have a fitted effect of over 60% in size. A digest of the protocol:
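5nM enzyme + 10uM Luciferin-H EGE (=KM), 50mM KPO4; cpd pin-transferred, 10 min 37C; NADPH regen, 60 min 37C; stopped w/ luciferin detection reagent, 20 min; luminescence. Normalized to 57uM ketoconazole (AC100).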

Experiment [16] addresses Guanine nucleotide-binding protein G(i) subunit alpha-1 (Homo sapiens) (UniProt P63096). In words: qHTS Assay for Inhibitors of RGS12 GoLoco Motif Activity (Green Fluorophore) (AID 879).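 Further: 0% = labeled peptide with Gαi1 and full inhibition = labeled peptide alone without protein; negative values mean loss of peptide binding seen as reduced polarization.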 The procedure, abridged:
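Fluorescence polarization assay: 50 nM Gαi1 with 10 nM FITC-labeled RGS12 GoLoco peptide in 10 mM Tris pH 7.5, 150 mM NaCl, 0.1 mM GDP, 0.05% NP40, 10 min at room temperature with compound.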

Experiment [17] deals with Muscarinic acetylcholine receptor M1 (Rattus norvegicus) (UniProt P08482). In words: qHTS Assay for Antagonists of Acetylcholine Muscarinic M1 Receptor: Kinetic Measurement of Intracellular Calcium Response (AID 943). Further: potency means the concentration at half of the fitted maximal effect; nearly all actives have a fitted effect of over 75% in size. The procedure, abridged:
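Rat M1-CHO cells, 2000/well, overnight → Fluo-4 no-wash dye with probenecid, 1 h 37C → compound 10 min, room temp → basal read 6 s → carbachol EC80 (100 nM) → 4 min kinetic read; peak/basal.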

The nature of experiment [18]: NFAT Signaling Pathway (AID 444; active means well fitted curve in either direction with a large enough effect, not every such curve was filed as active). The note with it: Jurkat NFAT-bla M1, carbachol, beta-lactamase ratio, 5 h; at 7.69 µM (top of the series) unless noted. A digest of the protocol:
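Read-out: CCF4 FRET ratio (460 nm/530 nm) after 1 h RT dye loading, used for %activity and AC50 from titration series. Cells: Jurkat NFAT-β-lactamase/M1 line, treated with compound plus 1 uM carbachol for 5 h, 37 °C.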

Experiment [19] addresses Cytochrome P450 2C9 (Homo sapiens) (UniProt P11712). The experiment is described as follows: qHTS Assay for Inhibitors and Substrates of Cytochrome P450 2C9 (AID 883). Further: potency means the concentration at half of the fitted maximal effect; nearly all actives have a fitted effect of over 60% in size. A digest of the protocol: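 Inhibition of CYP2C9 is scored as loss of luminescence, with 57uM sulphaphenazole defining 100% inhibition. Substrate Luciferin-H is used at 100uM, equal to its KM; enzyme at 10nM in 25mM KPO4, 60 min at 37C with NADPH regeneration.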

In experiment [20] the target is Cytochrome P450 2D6 (Homo sapiens) (UniProt P10635). In words: qHTS Assay for Inhibitors and Substrates of Cytochrome P450 2D6 (AID 891). Further: potency means the concentration at half of the fitted maximal effect; nearly all actives have a fitted effect of over 60% in size. The procedure, abridged:
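Human CYP2D6 (5 nM) with 30 uM Luciferin-ME EGE (at Km) in 100 mM KPO4, compound preincubated 10 min, then NADPH regeneration system for 60 min at room temperature. Luciferin read by luminescence; normalized to 1.43 uM quinidine.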

Experiment [21] in a line: qHTS Assay for Identification of Small Molecule Antagonists for Thrombopoietin (TPO) Signaling Pathway (AID 918). Further: potency means the concentration at half of the fitted maximal effect; nearly all actives have a fitted effect of over 60% in size. As to conditions: TPO-dependent cell signaling reporter, antagonist mode. A digest of the protocol:
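Ba/F3 (murine, hTPO-R, GPIIb-luc reporter); overnight IL-3 withdrawal; cpd + TPO 26 pM final (EC50); 24 h 37 C/5% CO2; Steadylite luminescence after 10 min RT.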

Sequence of 3',5'-cyclic-AMP phosphodiesterase 4B (Homo sapiens) (Q07343 whole entry, looked up): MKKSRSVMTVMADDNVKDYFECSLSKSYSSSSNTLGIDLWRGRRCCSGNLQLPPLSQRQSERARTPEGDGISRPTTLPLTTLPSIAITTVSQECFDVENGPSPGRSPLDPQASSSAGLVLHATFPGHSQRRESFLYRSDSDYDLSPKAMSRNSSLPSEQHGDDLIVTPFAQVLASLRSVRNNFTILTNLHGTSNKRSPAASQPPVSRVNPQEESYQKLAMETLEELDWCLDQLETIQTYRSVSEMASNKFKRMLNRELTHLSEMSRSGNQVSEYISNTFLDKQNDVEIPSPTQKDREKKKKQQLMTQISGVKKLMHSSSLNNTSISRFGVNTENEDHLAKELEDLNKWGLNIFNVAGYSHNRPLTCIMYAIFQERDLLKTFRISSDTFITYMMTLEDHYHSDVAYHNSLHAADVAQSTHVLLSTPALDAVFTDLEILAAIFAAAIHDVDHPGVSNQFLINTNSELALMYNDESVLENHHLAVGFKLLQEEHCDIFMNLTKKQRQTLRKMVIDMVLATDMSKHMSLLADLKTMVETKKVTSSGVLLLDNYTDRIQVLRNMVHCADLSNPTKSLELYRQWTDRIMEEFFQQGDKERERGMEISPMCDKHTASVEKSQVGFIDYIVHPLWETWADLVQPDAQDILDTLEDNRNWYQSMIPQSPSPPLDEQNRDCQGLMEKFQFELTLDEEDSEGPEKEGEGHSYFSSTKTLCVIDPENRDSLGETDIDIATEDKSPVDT
Sequence of Muscarinic acetylcholine receptor M1 (Rattus norvegicus) (P08482 whole entry, looked up): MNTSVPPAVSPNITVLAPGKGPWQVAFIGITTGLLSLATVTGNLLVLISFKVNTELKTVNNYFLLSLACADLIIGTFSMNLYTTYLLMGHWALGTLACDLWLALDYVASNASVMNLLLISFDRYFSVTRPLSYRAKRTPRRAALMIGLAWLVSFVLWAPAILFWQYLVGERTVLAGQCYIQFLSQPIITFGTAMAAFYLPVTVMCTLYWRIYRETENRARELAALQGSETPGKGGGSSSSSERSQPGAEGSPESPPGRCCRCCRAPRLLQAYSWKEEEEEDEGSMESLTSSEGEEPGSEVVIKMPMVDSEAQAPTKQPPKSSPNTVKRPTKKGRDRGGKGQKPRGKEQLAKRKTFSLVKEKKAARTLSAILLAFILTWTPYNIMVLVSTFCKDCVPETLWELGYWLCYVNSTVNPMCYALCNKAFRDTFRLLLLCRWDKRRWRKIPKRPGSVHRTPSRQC
Sequence of Pyruvate kinase PKM (Homo sapiens) (P14618 whole entry, looked up): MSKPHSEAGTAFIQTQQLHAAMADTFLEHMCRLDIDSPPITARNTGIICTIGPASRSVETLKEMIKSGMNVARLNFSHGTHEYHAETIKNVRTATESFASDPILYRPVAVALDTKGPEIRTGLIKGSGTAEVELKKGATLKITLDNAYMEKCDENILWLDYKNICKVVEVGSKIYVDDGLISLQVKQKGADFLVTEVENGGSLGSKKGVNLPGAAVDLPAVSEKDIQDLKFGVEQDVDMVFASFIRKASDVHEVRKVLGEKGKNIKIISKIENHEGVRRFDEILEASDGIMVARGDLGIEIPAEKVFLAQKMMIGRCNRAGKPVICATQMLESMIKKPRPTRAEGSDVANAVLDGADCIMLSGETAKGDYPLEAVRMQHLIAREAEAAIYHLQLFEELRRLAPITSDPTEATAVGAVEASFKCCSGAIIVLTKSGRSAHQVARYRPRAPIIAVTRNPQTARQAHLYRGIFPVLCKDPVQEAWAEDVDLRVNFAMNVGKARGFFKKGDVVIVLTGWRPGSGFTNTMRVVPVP
Sequence of Cytochrome P450 1A2 (Homo sapiens) (P05177 whole entry, looked up): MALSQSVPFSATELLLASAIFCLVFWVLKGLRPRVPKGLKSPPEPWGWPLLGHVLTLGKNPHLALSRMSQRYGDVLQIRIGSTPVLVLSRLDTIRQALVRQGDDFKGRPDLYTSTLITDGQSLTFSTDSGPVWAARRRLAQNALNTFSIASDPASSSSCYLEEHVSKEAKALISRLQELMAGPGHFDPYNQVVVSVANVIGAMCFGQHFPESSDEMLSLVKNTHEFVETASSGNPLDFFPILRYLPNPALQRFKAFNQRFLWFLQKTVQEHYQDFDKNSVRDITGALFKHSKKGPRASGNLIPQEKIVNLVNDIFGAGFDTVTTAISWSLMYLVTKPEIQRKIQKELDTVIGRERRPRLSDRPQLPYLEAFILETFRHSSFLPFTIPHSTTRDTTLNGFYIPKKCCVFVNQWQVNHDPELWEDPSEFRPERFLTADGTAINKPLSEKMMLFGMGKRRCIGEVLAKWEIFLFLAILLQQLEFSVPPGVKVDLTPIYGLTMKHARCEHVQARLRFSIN
Sequence of Alpha-galactosidase A (Homo sapiens) (P06280 whole entry, looked up): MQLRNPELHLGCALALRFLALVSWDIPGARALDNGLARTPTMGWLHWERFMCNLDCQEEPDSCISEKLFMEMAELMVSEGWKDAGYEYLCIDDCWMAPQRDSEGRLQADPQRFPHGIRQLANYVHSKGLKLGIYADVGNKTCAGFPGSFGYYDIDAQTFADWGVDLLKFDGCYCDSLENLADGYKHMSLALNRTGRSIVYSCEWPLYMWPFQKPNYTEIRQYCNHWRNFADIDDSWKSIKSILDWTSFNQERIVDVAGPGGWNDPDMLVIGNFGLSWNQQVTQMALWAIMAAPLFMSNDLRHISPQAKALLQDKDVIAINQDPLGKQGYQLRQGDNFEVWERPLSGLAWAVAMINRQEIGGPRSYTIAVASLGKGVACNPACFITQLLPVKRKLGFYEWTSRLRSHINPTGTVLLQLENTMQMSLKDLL
Sequence of Glucocorticoid receptor (Homo sapiens) (P04150 whole entry, looked up, the tested form may be a part): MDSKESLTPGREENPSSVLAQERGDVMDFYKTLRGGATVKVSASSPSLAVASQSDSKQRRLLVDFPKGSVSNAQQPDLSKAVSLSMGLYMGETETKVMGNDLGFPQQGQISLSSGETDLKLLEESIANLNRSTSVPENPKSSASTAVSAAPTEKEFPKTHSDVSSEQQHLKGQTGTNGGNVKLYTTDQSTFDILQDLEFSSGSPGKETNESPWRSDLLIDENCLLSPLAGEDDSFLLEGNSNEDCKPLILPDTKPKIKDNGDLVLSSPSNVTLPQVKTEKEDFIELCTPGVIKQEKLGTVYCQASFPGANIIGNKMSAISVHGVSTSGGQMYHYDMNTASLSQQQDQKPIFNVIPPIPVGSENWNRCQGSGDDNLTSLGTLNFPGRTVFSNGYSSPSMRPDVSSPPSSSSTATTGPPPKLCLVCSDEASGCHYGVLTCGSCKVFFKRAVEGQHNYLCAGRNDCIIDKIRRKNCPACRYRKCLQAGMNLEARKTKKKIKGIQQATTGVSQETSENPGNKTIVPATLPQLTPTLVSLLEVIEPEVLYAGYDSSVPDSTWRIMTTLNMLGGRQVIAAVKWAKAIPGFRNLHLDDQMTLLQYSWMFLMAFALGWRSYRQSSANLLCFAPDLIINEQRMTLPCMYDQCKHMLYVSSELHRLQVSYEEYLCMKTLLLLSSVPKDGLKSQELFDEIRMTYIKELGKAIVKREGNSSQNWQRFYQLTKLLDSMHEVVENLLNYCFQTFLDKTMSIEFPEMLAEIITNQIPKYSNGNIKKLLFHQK
Sequence of Pyruvate kinase (Leishmania mexicana) (Q27686 2-499 E452W): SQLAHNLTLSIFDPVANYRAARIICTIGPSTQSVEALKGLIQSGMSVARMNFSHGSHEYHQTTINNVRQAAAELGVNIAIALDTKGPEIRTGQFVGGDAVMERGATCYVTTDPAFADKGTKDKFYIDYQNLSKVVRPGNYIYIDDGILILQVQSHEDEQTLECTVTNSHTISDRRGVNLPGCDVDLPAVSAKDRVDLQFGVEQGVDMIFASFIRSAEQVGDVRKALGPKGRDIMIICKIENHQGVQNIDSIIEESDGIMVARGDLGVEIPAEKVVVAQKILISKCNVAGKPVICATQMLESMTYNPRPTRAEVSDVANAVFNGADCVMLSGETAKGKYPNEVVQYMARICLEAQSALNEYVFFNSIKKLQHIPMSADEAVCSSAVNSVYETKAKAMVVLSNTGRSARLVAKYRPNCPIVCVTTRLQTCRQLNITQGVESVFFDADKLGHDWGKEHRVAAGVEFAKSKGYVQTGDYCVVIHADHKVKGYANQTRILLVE
Sequence of Cytochrome P450 3A4 (Homo sapiens) (P08684 whole entry, looked up): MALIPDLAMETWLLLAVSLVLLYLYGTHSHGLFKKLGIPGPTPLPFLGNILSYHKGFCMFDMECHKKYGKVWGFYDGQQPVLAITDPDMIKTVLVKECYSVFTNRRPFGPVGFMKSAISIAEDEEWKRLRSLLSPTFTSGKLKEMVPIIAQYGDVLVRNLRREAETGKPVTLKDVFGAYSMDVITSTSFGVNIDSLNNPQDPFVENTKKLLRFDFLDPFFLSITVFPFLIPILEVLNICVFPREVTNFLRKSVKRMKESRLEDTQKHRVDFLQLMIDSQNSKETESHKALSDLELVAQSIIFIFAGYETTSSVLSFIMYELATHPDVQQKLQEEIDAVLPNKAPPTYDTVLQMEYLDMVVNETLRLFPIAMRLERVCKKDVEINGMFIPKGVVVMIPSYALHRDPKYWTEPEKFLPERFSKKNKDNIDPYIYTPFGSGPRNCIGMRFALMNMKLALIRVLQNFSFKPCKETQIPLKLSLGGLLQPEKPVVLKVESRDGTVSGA
Sequence of Cytochrome P450 2D6 (Homo sapiens) (P10635 whole entry, looked up): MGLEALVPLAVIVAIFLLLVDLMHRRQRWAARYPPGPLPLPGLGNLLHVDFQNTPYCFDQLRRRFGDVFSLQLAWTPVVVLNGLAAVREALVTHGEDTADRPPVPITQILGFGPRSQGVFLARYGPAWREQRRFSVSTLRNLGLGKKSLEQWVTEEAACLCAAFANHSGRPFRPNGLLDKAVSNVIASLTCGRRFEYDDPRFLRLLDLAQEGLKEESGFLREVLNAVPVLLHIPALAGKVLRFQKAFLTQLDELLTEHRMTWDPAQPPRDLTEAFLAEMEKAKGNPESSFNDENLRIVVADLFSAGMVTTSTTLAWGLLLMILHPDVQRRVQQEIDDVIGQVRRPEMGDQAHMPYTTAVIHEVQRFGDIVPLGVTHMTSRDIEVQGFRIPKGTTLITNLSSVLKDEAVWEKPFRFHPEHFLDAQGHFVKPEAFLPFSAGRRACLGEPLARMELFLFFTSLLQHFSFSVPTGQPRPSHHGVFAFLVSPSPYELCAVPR

For the compound `COC(=O)[C@](C)(N)Cc1ccc(O)cc1`, the activity change, negative = inhibition in [1] was 9.7% [at 38 µM]. In addition, the Potency result in [2], in experiment [5], in experiment [6], in experiment [8] and in experiment [12] was “inactive” in each case. In addition, the activity, negative = inhibition in experiment [3] is -6.8% [at 38 µM]. For the same compound, in [4], the Potency is over 46 µM. The compound was classed as inactive in experiment [7], in [9], in experiment [10] and in experiment [11].

Take `O=C1C(=O)c2ccccc2C(O)=C1C(C1=C(O)c2ccccc2C(=O)C1=O)c1ccc(Cl)cc1`: in experiment [1], the activity change, negative = inhibition was -18%. Further, the Potency was 3.98 µM (active) in experiment [2], over 46 µM in experiment [4], over 9.22 µM in experiment [13] and 3.98 µM (active) in experiment [15]. The Potency result in experiment [5], in experiment [6] and in experiment [14] was “inactive” in each case.

For `C[C@@H](CN1CCC(Cc2ccccc2)CC1)[C@H](O)c1ccc(O)cc1`, the activity change, negative = inhibition in experiment [1] was 7.29% [at 38 µM]. Moreover, the Potency is 12.6 µM (active) in experiment [2]; over 46 µM in [4]; over 46 µM in experiment [13]; 10 µM (active) in experiment [14]; 5.62 µM (active) in [17]; 7.08 µM (active) in experiment [8]. In addition, the activity, negative = inhibition in [3] is -25.3% [at 38 µM]. The Potency entry in experiment [5], in experiment [6] and in [12] was “inactive” throughout. Further, the call in [16], in experiment [7], in experiment [9] and in experiment [11] was inactive.

For the compound `CCOc1ccc(N=NS(=O)(=O)O)cc1`, the values for the activity change, negative = inhibition in experiment [1] and in experiment [18] were 8.26% and -0.735%, respectively. For the same compound, in experiment [3], the activity, negative = inhibition is 8.88%. In experiment [4], the Potency was over 46 µM. In addition, the Potency entry in experiment [5] and in experiment [6] was “inactive” each time.

`O=C(O)c1cc(-c2ccc(-c3ccccc3)cc2)nc2cc3ccccc3cc12`: the activity change, negative = inhibition in [1] is -7.09%. Further, in [3], the activity, negative = inhibition was -0.262%. Also, the Potency in experiment [4] was over 46 µM; in experiment [13] it was over 9.22 µM. Besides, the Potency entry in experiment [5] and in experiment [6] was “inactive” each time.

Consider `NCCOC[C@H](N)C(=O)O`, for which the figures for the activity change, negative = inhibition in [1] and in [18] were 3.26% and 11.6%, respectively. Also, the activity, negative = inhibition in [3] was -1.46%. Also, the Potency in experiment [4] was over 46 µM; in experiment [13], over 9.22 µM. The Potency result in experiment [5] and in experiment [6] was “inactive” throughout.

As for `CC(C)(C)[C@@]1(O)CCN2C[C@@H]3c4ccccc4CCc4cccc(c43)[C@@H]2C1`, the activity change, negative = inhibition was -4.55% [at 38 µM] and 8.62% [at 38 µM] in [1]; -14.6% [at 38 µM] and -5.47% [at 38 µM] in [18]. Also, the activity, negative = inhibition in experiment [3] is -1.04% [at 38 µM] and -27.5% [at 38 µM]. Besides, the Potency is over 46 µM in experiment [4]; over 46 µM in [13]; 1.58 µM (active) in experiment [19]; 79.4 nM (active) and 501 nM (active) in [20]; 12.6 µM (active) in [21]. Also, the Potency entry in experiment [6], in [8] and in experiment [12] was “inactive” in each case. Moreover, the compound was called inactive in [9], in experiment [10] and in experiment [11].
